Sm TGR block: qHTS Assay for the Inhibitors of Schistosoma Mansoni Peroxiredoxins | purified TGR, DTNB reduction, TNB absorbance 405 nm | Potency, µM (highest dose often 114 µM), without a hit: top-dose activity change, negative = inhibition, most hits filed as inhibitors | 360,000 compounds, 3% hits | AID 485364, 2010; note: potency is the fitted concentration of half-maximal effect; nearly all actives have a fitted effect of over 60% in size
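First, TGR (20 nM dispensed) and NADPH were mixed with compound. Second, a 15 min room-temperature incubation followed. Third, further NADPH and then DTNB were added to start the reaction. Finally, TNB absorbance was monitored kinetically.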
Pf growth 96h: Primary qHTS for delayed death inhibitors of the malarial parasite plastid, 96 hour incubation; 320,000 compounds, 6.9% hits; Potency, µM (titrated, usually from 28.7 µM), for the others: top-dose activity change, negative = inhibition, actives largely listed as inhibitors; P. falciparum luciferase reporter growth, 96 h; note: potency is the fitted concentration of half-maximal effect
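Two parasite generations (96 h, 37 C, 5% CO2) of compound exposure in infected erythrocytes (0.05% parasitemia, 2% hematocrit). Luciferase-reporter P. falciparum; decreased luminescence indicates inhibited growth, aimed at apicoplast-acting delayed death.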
HCMV inh: qHTS Assay for inhibitors of the human cytomegalovirus (HCMV). 410,000 compounds, 4.5% hits. HFF cells, HCMV-luciferase reporter, 72 h; active compounds read low. activity change, negative = inhibition, % at 57.5 µM; in the data active = activity change below about -60%; inconclusive = no clear call, values can overlap the other calls; inactive = above about -39%
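Cell-based, HFFs, 1000 cells/well, 16 h 37C; cpds in DMSO + HCMV-luc, MOI 1 PFU/cell; 72 h 37C; OneGlo luminescence after 5 min RT; norm. to buffer vs Salinomycin 10uM.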
FBPA Giardia inh: qHTS Assay for Inhibitors of Fructose-1,6-bisphosphate Aldolase from Giardia Lamblia. A8B2U2. purified Giardia FBPA. Potency, µM (highest dose often 59.6 µM), without a hit: at the highest dose activity, negative = inhibition, most hits filed as inhibitors. 290,000 compounds, 0.71% hits. AID 2451, 2010; note: potency is the fitted concentration of half-maximal effect; nearly all actives have a fitted effect of over 55% in size
Target sequence (A8B2U2 whole entry, looked up): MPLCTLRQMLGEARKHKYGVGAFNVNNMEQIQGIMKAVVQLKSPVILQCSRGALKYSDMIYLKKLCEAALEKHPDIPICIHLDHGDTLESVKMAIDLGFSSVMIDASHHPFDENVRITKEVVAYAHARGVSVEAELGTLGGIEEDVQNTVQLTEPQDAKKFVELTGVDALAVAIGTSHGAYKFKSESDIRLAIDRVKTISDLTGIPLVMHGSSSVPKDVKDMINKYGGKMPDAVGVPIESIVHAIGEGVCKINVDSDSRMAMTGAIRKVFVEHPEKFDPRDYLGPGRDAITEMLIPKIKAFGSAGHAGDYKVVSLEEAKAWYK
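Giardia FBPA (40 nM reagent) was preincubated 10 min at RT with compound (up to 57.5 uM final), then substrate plus GAPDH/TPI/NAD/arsenate coupling system with diaphorase/resazurin was added; resorufin fluorescence (525/598 nm) was read after 20 min.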
Pf growth 48h: Primary qHTS for delayed death inhibitors of the malarial parasite plastid, 48 hour incubation; P. falciparum luciferase growth in erythrocytes, 48 h; 310,000 compounds, 5.9% hits; Potency, µM (doses to about 28.7 µM), for inactives: at the highest dose activity change, negative = inhibition, most hits filed as inhibitors; AID 504832, 2011; note: potency is the fitted concentration of half-maximal effect
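Firefly luciferase activity from engineered P. falciparum reports growth; inhibitors lower the luminescent signal. Cultures contained 2% hematocrit erythrocytes at 0.1% final parasitemia.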
Starred values were filed as active, the others as inactive; i = inactive; ? = inconclusive; / = not tested or not shown; [ ] = another dose, or the depositor's remark. Rows were chosen to be rich in hits. Some 14% of all compounds tested hit in one or more screens of this group. Unless noted, calls come from the whole dose curve; as a rule, active = well fitted curve in the direction sought with a large enough effect; inconclusive = small, poorly fitted or top-dose-only effect, or another doubt; inactive = no such curve, though single readings can be large; an effect the other way counts as inactive or inconclusive. % is set by controls: 0 for no effect and ±100 for the full control effect.

SMILES | Sm TGR block | Pf growth 96h | HCMV inh | FBPA Giardia inh | Pf growth 48h
COc1ccc(N2C(=O)CN(Cc3ccc(OC)c(OC)c3)C2=S)cc1 | 3% | ? | -81* | -1% | -9%
CN(C)c1ccc(/C=C(/NC(=O)c2ccccc2)C(=O)N/N=C/c2ccc([N+](=O)[O-])c(O)c2)cc1 | -21% | 5.2µM* | -7 | -9% | 13µM*
CCOC(=O)NC1(NC(C)C)Oc2ccccc2O1 | 45µM* | -8% | 14 | -5% | /
CN(CC(=O)Nc1ccc(Cl)cc1)C(=O)c1cccc(S(=O)(=O)N2CCN(Cc3ccccc3)CC2)c1 | -6% | ? | -73* | / | 1%
S=C(Nc1ccccc1)Nc1ccccc1Br | 45µM* | 29% | -32 | -2% | 13%
COC(=O)c1cc2c(n(-c3ccccc3)c1=O)CCCC2=O | / | / | -13 | / | /
O=C(CSc1nnc(NC2CC2)s1)Nc1ccc(N2CCOCC2)cc1 | 3% | 15% | -37 | / | 14%
O=C(Cn1cnc2cc([N+](=O)[O-])ccc2c1=O)NCc1ccccc1 | -11% | 5% | -2 | 0% | -9%[5.75 µM]
Cc1cc(C)cc(NC(=O)CCc2nnc3n(CC(C)C)c(=O)c4ccccc4n23)c1 | 4% | / | -5 | / | /
C=CCN1C(=O)/C(=c2\sc3nc(=O)c(Cc4ccccc4Cl)nn3c2=O)c2ccccc21 | 27% | -18% | 121 | -23% | -1%
O=C(NNS(=O)(=O)c1ccc(F)cc1)c1ccc(O)cc1 | -24% | 10µM* | 3 | -1% | -5%
Cn1c(C(=O)NC2CCCCCC2)cc2c(=O)n(C)c3ccccc3c21 | -34% | -8% | 9 | -6% | /
COc1cccc(C2C(C(=O)c3ccc(C)o3)=C(O)C(=O)N2c2cc(C)on2)c1 (centres undefined) | ? | -21% | 0 | / | -4%
CC(C)C[C@H](NC(=O)NC1CCCc2ccccc21)C(=O)O (some centres undefined) | 1% | 17% | -13 | 1% | 2.3µM*
Cc1cc(C(=O)N[C@H](c2ccccc2)[C@@]2(C)C[C@@H]2[C@@H](C)C(=O)Nc2ccc3ccccc3c2)no1 | -9% | 12µM* | 4 | -6% | ?
O=C1C=C[C@]23OCC[C@@]2(c2ccccc2)CCCC3=C1 | / | / | -4 | / | /
CCC1CCCCN1S(=O)(=O)c1ccc2[nH]c(=O)ccc2c1 (centres undefined) | -31% | 3.3µM* | 10 | -26% | 11%
Cc1ccc(-c2nn3c(C)nnc3c3ccccc23)cc1S(=O)(=O)NCc1ccccc1 | 4% | 8.3µM* | 69 | -7% | ?
C=CCn1c(C)cc(C(=O)Cn2c(C(C)O)nc3ccccc32)c1C (centres undefined) | -6% | 13% | -66* | -1% | ?
O=C(CCl)N1N=C(c2cccs2)CC1c1ccco1 (centres undefined) | 2.5µM* | 1% | -97* | 4% | ?
CCc1ccc(NC(=O)CSc2nc3n[nH]c(C)c3c(=N)n2-c2ccc(C)cc2)cc1 | 14% | / | -91* | / | /
Cc1cccc(COC(=O)C(Cc2ccccc2)NC(N)=O)c1 (centres undefined) | 5% | 7% | -7 | 7% | 9%
COc1cc(C(O)c2nc(C(=O)NCCN(C)C)cs2)cc(OC)c1OC (centres undefined) | / | / | 2 | / | /
NC1CCCC[C@@H]1N (some centres undefined) | / | / | / | -13% | /
O=C(c1ccco1)N1N=C(c2ccccc2)CC1c1ccc2nccnc2c1 (centres undefined) | ? | 7.4µM* | 9 | -6% | ?
SMILES | Sm TGR block | Pf growth 96h | HCMV inh | FBPA Giardia inh | Pf growth 48h
c1ccc(-c2nc(NC3CCCC3)c3ccccc3n2)cc1 | -12% | 10µM* | 20 | 11% | ?
Cc1cccc(NC(=O)[C@H](Cc2c[nH]c3ccccc23)NC(=O)[C@@H]2Cc3ccccc3CN2)c1 | 8% | 12µM* | / | ? | 8.3µM*
COc1ccccc1NC(=O)CSc1nnnn1-c1ccc(F)cc1 | -5% | ? | -20 | 11% | -10%
O=S(=O)(NNc1ncc(C(F)(F)F)cc1Cl)c1ccc(F)cc1F | / | / | 0 | / | /
CCC(=O)Nc1ccc(N2CCCCC2)c(C(=O)Nc2ccc(OC)cc2)c1 | -10% | ? | -81* | 2% | 45%
CC(=O)Nc1ccc(NC(=O)c2ccc3sc([C@H]4C[C@H](O)[C@@H](CO)O4)nc3c2)cc1 | / | / | -12 | / | /
COc1ccc(C(C(=O)NCc2ccccc2)N(C(=O)c2snc(C(N)=O)c2N)C2CCCC2)cc1 (centres undefined) | 13% | 67% | -3 | 0% | 15µM*
C[C@@H]1CNC(=O)c2c(C(=O)NC3CCN(C(=O)OC(C)(C)C)CC3)ncn21 | / | / | -14 | / | /
COc1cc(CNCCSc2nnnn2C)ccc1OCc1ccccc1 | 1% | / | ? | / | /
O=P1(O)Oc2c(-c3ccccc3)cc3ccccc3c2-c2c(c(-c3ccccc3)cc3ccccc23)O1 | / | / | / | 3% | /
C=CCNC(=S)/N=c1/ccccn1CC | ? | -3% | -98* | ? | 6%
C(=N\N(c1ccccc1)c1ccccc1)/c1ccc(N2CCOCC2)s1 | ? | 8.3µM* | -21 | -1% | ?
CC(C)c1c(C(=O)N/N=C/c2ccc(C(F)(F)F)cc2)nnn1-c1nonc1N | -30% | ? | ? | -10% | ?
COc1ccccc1-c1cnn(C(C)(C)C(=O)NCc2ccccc2Br)c1 | / | / | 11 | / | /
COc1cc(C(=O)OCC(=O)Nc2ccc(N3CCOCC3)cc2)ccc1OCC(C)C | 50µM* | 6% | -26 | / | -16%
COc1ccccc1CCC(=O)Nc1cc(S(=O)(=O)N2CCCCC2)ccc1N1CCN(C)CC1 | 5% | ? | -14 | / | 12µM*
CCCC(O)(c1ccc(CC)cc1)C(CN1CCOCC1)c1ccccc1 (centres undefined) | -11% | 0% | -69* | 0% | 0.93µM*
COc1ccc(/C=C2/CCc3ccccc3C2=O)cc1CN1CCOCC1 | -2% | -18% | -12 | -5% | 31%
Cc1noc(C)c1S(=O)(=O)Nc1ccc(C#N)cc1 | -22% | 22% | 11 | / | -6%
NC(=O)[C@@H]1CC2(CC(c3cccc(NC(=O)[C@@H]4CCC(=O)N4)c3)=NO2)CN1C(=O)Cc1ccc([N+](=O)[O-])cc1 (some centres undefined) | -21% | 31% | -14 | -1% | 33%
CCOc1ccc2nc(SCC(=O)NCC3CCCO3)c(C#N)cc2c1 (centres undefined) | 10% | 8% | -13 | / | 15%
